Screening results deposited in PubChem by National Center for Advancing Translational Sciences (NCATS).
Shown are actives, neighbours in structure and some others; about 4.6% of the full set was active somewhere.
Marburg entry inh – inhibitors of Marburg virus binding or cell entry. 1.8% of 300,000 active. Marburg virus pseudotyped entry inhibition, cell reporter. Potency, µM (top dose mostly 37.8 µM), without a hit: at the highest dose activity change, negative = inhibition, usual class: inhibitors. AID 540276; calls by dose curve; tested in HEK293 cells
Vaccinia mCherry – inhibitors of vaccinia virus infection (mCherry reporter signal) | Vaccinia virus mCherry reporter infection, fluorescence | Potency, µM (series often up to 36.5 µM), without a hit: at the highest dose activity change, negative = inhibition, most hits filed as inhibitors | 0.63% of 310,000 active | AID 720579; calls by dose curve; tested in A549 cells; note: nearly all actives have a fitted effect of over 35% in size
HCV inh – HCV inhibition | 3.4% of 340,000 active | Potency, µM (highest dose often 41.8 µM), for the others: at the top dose activity change, negative = inhibition, usual class: inhibitors | Huh7.5.1 HCVcc-Cre infection, luciferase reporter, 44 h; active = well fitted inhibition curve with a large enough effect; inconclusive = small, poorly fitted or top-dose-only effect, or another doubt; inactive = no such curve, though single readings can be large or run the other way
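Compounds are dispensed onto cells plated 4 h earlier at 1,000 per well, with HCVcc-Cre virus (about 0.5 moi) added next. Following 44 h of culture, luminescent signal is measured for 15 sec after 15 min with substrate at room temperature.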
Vaccinia Venus – vaccinia inhibition (Venus reporter). Potency, µM (series often up to 36.5 µM), inactives show at the top dose activity change, negative = inhibition, usual class: inhibitors. 0.46% of 330,000 active. AID 720580. Vaccinia virus Venus reporter expression, fluorescence; calls by dose curve; tested in A549 cells; note: nearly all actives have a fitted effect of over 30% in size
LASV entry inh – blocks Lassa virus binding to or entry into cells | Lassa virus pseudotype entry inhibition, cell reporter | Potency, µM (doses to about 37.9 µM), without a hit: at the top dose activity change, negative = inhibition, usual class: inhibitors | 1.2% of 300,000 active | AID 540256; calls by dose curve; tested in HEK293 cells; note: nearly all actives have a fitted effect of over 50% in size
The depositor's hits bear a star; [ ] = dose if it differs, or a comment. % is set by controls: 0 for no effect and ±100 for the full control effect; potency is the fitted concentration of half-maximal effect.

Results for C=Cc1ccc(CSc2nc(-c3ccccc3C)nc3c2Cc2c(CO)cnc(C)c2O3)cc1 ?
Vaccinia mCherry: -27%; Vaccinia Venus: -22%; LASV entry inh: -1%[46.1 µM]

Results for C#CCOCCOCCOCCNc1nc(N2CCN(C(=O)CCCCCCCCCCNC(=O)[C@@H](CCSC)n3cc(CCO)nn3)CC2)nc(N2CCN(C(=O)CCCCCCCCCCNC(=O)[C@H]([C@@H](C)CC)n3cc(CCCCN=C(N)N)nn3)CC2)n1 ?
Vaccinia mCherry: inconclusive; HCV inh: inconclusive; Vaccinia Venus: 8.9µM*

Results for COC(=O)c1cc(NS(=O)(=O)c2ccc(C)c3ccccc23)ccc1N1CCOCC1 ?
Marburg entry inh: inconclusive; Vaccinia mCherry: -6%; HCV inh: 22µM*; Vaccinia Venus: -29%; LASV entry inh: inconclusive

How did O=C(CCS(=O)(=O)c1ccccc1)Nc1nc(-c2cccs2)cs1 do in these assays?
Marburg entry inh: inconclusive; Vaccinia mCherry: inconclusive; HCV inh: 1%[8.37 µM]; Vaccinia Venus: 4µM*; LASV entry inh: -29%

Results for CN1CCC2(CC1)[C@H]1CN(C)CC=C1C(C#N)=C(N)C2(C#N)C#N ?
Marburg entry inh: -9%

How did CN1CCN(CCCN2c3ccccc3Sc3ccc(S(=O)(=O)N(C)C)cc32)CC1 do in these assays?
Vaccinia mCherry: inconclusive; HCV inh: inconclusive; Vaccinia Venus: -28%

What do the screens show for `COc1ccc(N)c2c1C(=O)c1ccccc1C2=O`?
Marburg entry inh: 0%; Vaccinia mCherry: 77%; HCV inh: inconclusive; Vaccinia Venus: 95%; LASV entry inh: inconclusive

What do the screens show for `COc1ccc(C(CNC(=O)c2oc3ccc(Br)cc3c2C)N2CCCCC2)cc1` (stereo unspecified)?
Marburg entry inh: -8%; Vaccinia mCherry: -12%; HCV inh: 13µM*; Vaccinia Venus: 5%; LASV entry inh: -5%

Results for COc1ccc2[nH]c3c(c2c1)CCN(C(=O)c1cccc(Cl)c1)C3c1ccc(F)cc1 (stereo unspecified) ?
Marburg entry inh: 1µM*; Vaccinia mCherry: inconclusive; Vaccinia Venus: 4%; LASV entry inh: inconclusive

Results for Cc1cnc(-n2ncc(C(=O)N(C)CC3CCCN(C)C3)c2C2CC2)nc1-c1cccs1 (stereo unspecified) ?
Vaccinia mCherry: -20%; Vaccinia Venus: -12%

How did C[C@@H]1CN([C@@H](C)CO)C(=O)Cc2cc(NC(=O)Nc3ccc(C(F)(F)F)cc3)ccc2O[C@@H]1CN(C)S(=O)(=O)c1ccc(Cl)cc1 do in these assays?
Vaccinia mCherry: inconclusive; HCV inh: inconclusive; Vaccinia Venus: 11µM*

How did Cc1c(N/N=C(\C#N)C(=O)c2ccccc2)c(=O)n(-c2ccccc2)n1C do in these assays?
Marburg entry inh: 11µM*; Vaccinia mCherry: 13µM*; HCV inh: 10µM*; Vaccinia Venus: -27%; LASV entry inh: inconclusive

How did COc1ccc(C(=O)NNC(=S)NC(=O)c2cc(-c3ccccc3)nc3ccccc23)cc1 do in these assays?
Marburg entry inh: -22%; Vaccinia mCherry: -18%; HCV inh: inconclusive; Vaccinia Venus: -20%; LASV entry inh: -16%

What do the screens show for `O=C(Nc1sc2c(c1C(=O)NCc1cccnc1)CCCC2)c1ccco1`?
Marburg entry inh: inconclusive; HCV inh: 7.9µM*; LASV entry inh: -8%

How did COc1ccc(O[C@@H]2[C@H](O)CO[C@@H]2C=CC#Cc2ccccc2)cc1 do in these assays?
Marburg entry inh: 8%[14.2 µM]

What do the screens show for `O=C(c1cccnc1)C1CCCN(Cc2ccc3c(c2)CN(C(=O)c2ccc4[nH]ccc4c2)CCO3)C1` (stereo unspecified)?
Vaccinia mCherry: -2%; Vaccinia Venus: 10%

Results for COc1ccc(C(C(=O)NC(C)(C)C)N(CCO)C(=O)CCC(=O)Nc2cc(C)on2)cc1 (stereo unspecified) ?
Marburg entry inh: 8%[46.1 µM]; Vaccinia mCherry: -6%; HCV inh: 8%; Vaccinia Venus: -1%; LASV entry inh: inconclusive

Results for Cc1ccc(Cc2c(C)c(C#N)c3[nH]c4ccccc4n3c2=O)cc1 ?
HCV inh: 11µM*

What do the screens show for `O=C(c1cc(COc2c(F)cccc2F)on1)N1CCC(c2ccncc2)CC1`?
Marburg entry inh: inconclusive; Vaccinia mCherry: -22%; HCV inh: 5µM*; Vaccinia Venus: -4%; LASV entry inh: -8%

What do the screens show for `Cc1ccc(-c2nnc3ccccc3c2C(=O)Nc2cccc(Cl)c2)cc1`?
Vaccinia mCherry: -8%; Vaccinia Venus: -4%; LASV entry inh: inconclusive

What do the screens show for `Cc1ccc(N(C)C(=O)C2CCN(S(=O)(=O)c3c(C)noc3/C=C/c3c(C)cc(C)cc3C)CC2)cc1`?
Vaccinia mCherry: -8%[7.34 µM]; Vaccinia Venus: -8%[7.34 µM]; LASV entry inh: -11%[46.1 µM]

Results for O=CC(=O)c1ccc(Br)cc1 ?
Vaccinia mCherry: -15%; Vaccinia Venus: -10%

Results for CCC(C)Sc1oc(-c2ccco2)nc1S(=O)(=O)c1ccc(C)cc1 (stereo unspecified) ?
Marburg entry inh: 10µM*; Vaccinia mCherry: -14%; Vaccinia Venus: -13%; LASV entry inh: -10%[46.1 µM]

How did CCOC(=O)c1c(NC(C)=O)c2c3c(sc2n1Cc1nc(-c2ccccc2C)oc1C)CCCC3 do in these assays?
Vaccinia mCherry: -15%; Vaccinia Venus: 2%; LASV entry inh: 0%[46.1 µM]

Results for CCOC(=O)c1cc2c(C)n(-c3ccc(C)cc3)c(C)c2ccc1=O ?
Marburg entry inh: 26µM*; HCV inh: 11µM*; LASV entry inh: inconclusive

Results for O=C(CSC1=Nc2ccccc2C2=NC(Cc3ccccc3)C(=O)N12)Nc1ccccc1F (stereo unspecified) ?
Vaccinia mCherry: -9%; Vaccinia Venus: -10%; LASV entry inh: inconclusive

Results for Cc1ccc(-c2nsc(SCC(=O)NCC3CCCO3)n2)cc1 (stereo unspecified) ?
Marburg entry inh: -14%[46.1 µM]; Vaccinia mCherry: inactive; HCV inh: 10µM*; Vaccinia Venus: -24%; LASV entry inh: 0%

How did COC(=O)C1=C(C)N(Cc2ccccc2)C(=NCc2cccc(C(F)(F)F)c2)N[C@H]1c1cccc(C(F)(F)F)c1 do in these assays?
Vaccinia mCherry: 10µM*; HCV inh: 42%[8.37 µM]; Vaccinia Venus: 28µM*

What do the screens show for `O=[N+]([O-])c1cccc(NNS(=O)(=O)c2ccccc2F)c1`?
Marburg entry inh: 8.9µM*; Vaccinia mCherry: inconclusive; HCV inh: 9%; Vaccinia Venus: -20%; LASV entry inh: inconclusive

What do the screens show for `C/C(=N\NC(=O)c1ccncc1)c1cccs1`?
HCV inh: 10%

Results for COC(=O)c1ccccc1C(=O)NCC1Cc2cc(-c3nc(C)cnc3C)ccc2O1 (stereo unspecified) ?
Vaccinia mCherry: -3%; Vaccinia Venus: -1%

How did Cc1cc(C(=O)COC(=O)Cc2n[nH]c(=O)c3ccccc23)c(C)n1-c1cccc(C(F)(F)F)c1 do in these assays?
Marburg entry inh: 11µM*; Vaccinia mCherry: -30%; HCV inh: inconclusive; Vaccinia Venus: -16%; LASV entry inh: inconclusive
